Screens from PubChem.
SRC3 inh = inhibitors of human steroid receptor coactivator 3 (SRC3); Q9Y6Q9; HEK293 GAL4-SRC3 luciferase reporter, luminescence; inhibition, % at 3.6 µM; 360,000 compounds, 0.17% hits;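 active = inhibition above a per-campaign cutoff, the mean of all compounds plus 3 SD, cut at about 60% in these data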;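 also: higher means less SRC3-driven luciferase light from the GAL4 reporter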
NR2F2 inh = inhibitors of human COUP-TFII (NR2F2); AID 686940; HEK293T NGFI-A luciferase reporter, luminescence; inhibition, % at 8.6 µM; P24468; 370,000 compounds, 0.7% hits;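 active = inhibition above a per-plate cutoff, mean inhibition of test wells between control levels plus 3 SD, cut at about 38% in these data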;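 also: cells cotransfected with COUP-TFII expression vector driving the NGFI-A reporter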
Target sequence (P24468 whole entry, looked up): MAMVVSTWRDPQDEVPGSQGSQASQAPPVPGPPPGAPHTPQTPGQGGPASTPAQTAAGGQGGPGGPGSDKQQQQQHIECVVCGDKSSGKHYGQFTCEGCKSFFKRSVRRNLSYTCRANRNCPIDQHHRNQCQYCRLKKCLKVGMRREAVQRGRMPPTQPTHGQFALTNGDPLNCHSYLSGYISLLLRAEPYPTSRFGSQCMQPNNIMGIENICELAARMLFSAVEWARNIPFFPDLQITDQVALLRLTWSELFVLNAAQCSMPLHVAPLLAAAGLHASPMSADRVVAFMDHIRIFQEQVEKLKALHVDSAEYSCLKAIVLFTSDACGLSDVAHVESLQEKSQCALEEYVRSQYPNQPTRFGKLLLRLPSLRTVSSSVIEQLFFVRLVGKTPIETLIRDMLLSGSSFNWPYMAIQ
Gli-Sufu antag = antagonists of Gli-Sufu signaling; Sufu-KO-LIGHT fibroblasts, Gli luciferase reporter luminescence; inhibition, % at 5 µM; 340,000 compounds, 0.74% hits; AID 588413;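 active = inhibition above about 55%, limit read from the data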
SRC1 inh = inhibits human SRC1 coactivator; Q15788; HEK293 GAL4-SRC1 luciferase reporter, luminescence; inhibition, % at 3.6 µM; 360,000 compounds, 0.12% hits;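 active = inhibition above the campaign mean plus 3 SD, with each screening campaign given its own cutoff, cut at about 60% in these data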
NCOA2 inhibitor = inhibits human steroid receptor coactivator 2. Q15596. HEK293 GAL4-SRC2 luciferase reporter, luminescence. inhibition, % at 9 µM. 370,000 compounds, 0.17% hits. AID 651957;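 active = inhibition above the mean inhibition of all tested compounds plus 3 SD, set per campaign, cut at about 52% in these data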
NR5A2 inv ag = NR5A2 inverse agonism in reporter assay; HEK293T StAR-luciferase reporter, LRH-1 transfected, 24 h; AID 602396; O00482; inhibition, % at 3.6 µM; 360,000 compounds, 0.13% hits;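 active = inhibition above the mean inhibition of all tested compounds plus 3 SD, cut at about 73% in these data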
VP16 Luc counter = counter-screen for COUP-TFII antagonists: inhibitors of VP16; 2,500 compounds, 25% hits; inhibition, % at 8.5 µM; HEK293 Gal4-VP16 luciferase reporter, luminescence; shares compounds with NR2F2 inh; in the data active = inhibition above about 13%
NR2F2 inh conf = COUP-TFII (NR2F2) inhibition, confirmation assay. shares compounds with NR2F2 inh. HEK293 NGFI-A luciferase reporter, luminescence. inhibition, % at 8.5 µM. 2,500 compounds, 45% hits;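 active = mean inhibition over three repeats above a set limit taken from the earlier primary screen, cut at about 38% in these data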
Large screens that a line does not name were inactive (follow-up assays come after a bar, where shown); ! = a repeat was not active. In the library only some 1.3% were active in any assay of this set; here they are far more common.

COc1ccc(CN2CCN(Cc3ccc4ccccc4c3)CC2)cc1OC	NR2F2 inh 41 | VP16 Luc counter inactive | NR2F2 inh conf inactive
O=C(CCl)Nc1cc(SCC(O)CO)cc([N+](=O)[O-])c1 (stereo not drawn)	SRC3 inh 70, NR2F2 inh 69, Gli-Sufu antag 63, NCOA2 inhibitor 69, NR5A2 inv ag 87 | VP16 Luc counter 28 | NR2F2 inh conf 73
CC1CNCCN1S(=O)(=O)c1cccc2cnccc12 (stereo not drawn)	NR2F2 inh 41.3! | VP16 Luc counter inactive | NR2F2 inh conf inactive
COc1ccc(N(C(C)C(=O)N2CCC(Cc3ccccc3)CC2)S(C)(=O)=O)cc1 (stereo not drawn)	NR2F2 inh 41.8 | VP16 Luc counter inactive | NR2F2 inh conf inactive
COc1ccc(CCNC(=O)C(C)n2nc(C)c3c(C)n(-c4ccc(C)cc4)nc3c2=O)c(OC)c1 (stereo not drawn)	NR2F2 inh 61 | VP16 Luc counter inactive | NR2F2 inh conf 62
Cc1cc(C(=O)Nc2ccc(Br)cc2)cs1	none
Cc1cccc(N2CCN(C(=O)c3ccc4c(=O)[nH]c5c(C(=O)NC6CCCC6)sc(=S)n5c4c3)CC2)c1C	none (no result: SRC3 inh, Gli-Sufu antag, SRC1 inh, NR5A2 inv ag)
O=S1(=O)N[C@@H](Cc2ccccc2)COc2cc(N3CCOCC3)ccc21	none (no result: SRC3 inh, Gli-Sufu antag, SRC1 inh, NR5A2 inv ag)
Cc1cc(C)cc(-n2ncc3c2CCCC3NC(=O)CN2CCCC2=O)c1 (stereo not drawn)	none
Cc1c(/C(O)=C2\C(=O)C(=O)N(CCCN(C)C)C2c2ccco2)cnn1-c1ccccc1 (stereo not drawn)	NR2F2 inh 49 | VP16 Luc counter inactive | NR2F2 inh conf inactive
Nc1ccc(Oc2cccc(Oc3ccc(N)cc3)c2)cc1	NR2F2 inh 77, NCOA2 inhibitor 86 | VP16 Luc counter 77 | NR2F2 inh conf 74
Cn1cc(CNC(=O)c2cc(COc3ccc4c(c3)CCCC4)on2)cn1	none
COc1ccc(-c2nc(CN3CCN(c4ccccc4OC)CC3)c(C)o2)cc1	none
COc1cc(C)c(Br)cc1S(=O)(=O)NCc1cccs1	none
COc1ccccc1CNc1nc(NCc2ccccc2OC)c2sccc2n1	NR2F2 inh 53 (no result: Gli-Sufu antag) | VP16 Luc counter inactive | NR2F2 inh conf inactive
O=S1(=O)N[C@H](Cc2ccccc2)COc2cccc(F)c21	none (no result: SRC3 inh, Gli-Sufu antag, SRC1 inh, NR5A2 inv ag)
CC(C)C[C@H]1COc2cc(Br)ccc2S(=O)(=O)N1Cc1cn(CCC2OCCO2)nn1	none (no result: SRC3 inh, Gli-Sufu antag, SRC1 inh, NR5A2 inv ag)
CC(C)C[C@H]1COc2cc(NCCCN3CCOCC3)ccc2S(=O)(=O)N1	none (no result: SRC3 inh, Gli-Sufu antag, SRC1 inh, NR5A2 inv ag)
COc1ccc2nc(NC(=O)C3CCN(S(=O)(=O)c4cccc5nsnc45)CC3)sc2c1	NR2F2 inh 77.6 | VP16 Luc counter inactive | NR2F2 inh conf 50.8
COc1cc(NC(=O)c2cccc3c(-c4cccnc4)coc23)cc(OC)c1OC	NR2F2 inh 52 (no result: Gli-Sufu antag) | VP16 Luc counter inactive | NR2F2 inh conf inactive
Cn1nccc1C(=O)NC1CCCc2c1cnn2-c1ccc(C(C)(C)C)cc1 (stereo not drawn)	NR2F2 inh 69.5, Gli-Sufu antag 75.7 | VP16 Luc counter inactive | NR2F2 inh conf 68.6
O=C(COC(=O)c1ccccc1O)NC(c1ccccc1)c1ccccc1	NR2F2 inh 41.3 | VP16 Luc counter inactive | NR2F2 inh conf inactive
CN1C(=O)CC(N2CCN(c3ccc(Cl)cc3)CC2)C1=O (stereo not drawn)	none
CCOC(=O)C1(Cc2ccccc2)CCN(Cc2ccccc2[N+](=O)[O-])CC1	none (no result: SRC3 inh, Gli-Sufu antag, SRC1 inh, NR5A2 inv ag)
O=C(OC12CCCN(C1)/C(=C/c1cccnc1)C2)c1ccco1 (stereo not drawn)	none (no result: SRC3 inh, Gli-Sufu antag, SRC1 inh, NR5A2 inv ag)
CCOC(=O)[C@@]12CCCC=C1N(CCc1ccc(Cl)cc1)C(=O)[C@H]2CC(=O)N1CCN(C(=O)c2ccco2)CC1	NR2F2 inh 39.0 (no result: SRC3 inh, Gli-Sufu antag, SRC1 inh, NR5A2 inv ag) | VP16 Luc counter inactive | NR2F2 inh conf inactive
O=C(Cn1cnc2ccccc21)Nc1ccc2c(c1)OCCCO2	NR2F2 inh 39 | VP16 Luc counter inactive | NR2F2 inh conf inactive
CN(CC1CCCO1)S(=O)(=O)c1ccc(C(=O)Nc2nc3cc4c(cc3s2)OCO4)cc1 (stereo not drawn)	NR2F2 inh 38.5 | VP16 Luc counter inactive | NR2F2 inh conf 78.4
c1ccc(CN2CCC(N3CCN(Cc4ccc5c(c4)OCO5)CC3)CC2)cc1	NR2F2 inh 37.6 | VP16 Luc counter inactive | NR2F2 inh conf inactive
CC(C)Oc1ccc(OCCCN2CCCCCC2)cc1	none
CCOC(=O)C1(Cc2ccccc2)CCN(Cc2ccnc3ccccc23)CC1	NR2F2 inh 47 (no result: SRC3 inh, Gli-Sufu antag, SRC1 inh, NR5A2 inv ag) | VP16 Luc counter inactive | NR2F2 inh conf 39
C#CCN(C[C@@H]1[C@@H](OC(=O)NC2CCCC2)[C@@H](OC(=O)NC2CCCC2)Cn2c(=O)ccc(=O)n21)S(=O)(=O)c1ccc(C)cc1	none (no result: Gli-Sufu antag)
Cc1cc(C(C)(C)C)ccc1OCCCCN1CCCC1	none
[O-][n+]1ccccc1C(O)CSc1ccccc1 (stereo not drawn)	none (no result: SRC3 inh, Gli-Sufu antag, SRC1 inh, NR5A2 inv ag)
Cc1ccc2nc(NC(=O)CN3C(=O)NC4(CCCC4)C3=O)sc2c1	none
COC(=O)c1ccc(N2C(c3ccsc3)=Cc3cc4c(cc3C2CC(=O)c2ccco2)OCO4)cc1 (stereo not drawn)	NR2F2 inh 43 (no result: SRC3 inh, Gli-Sufu antag, SRC1 inh) | VP16 Luc counter inactive | NR2F2 inh conf inactive
C/C(=N\NC(=O)c1ccn(C)n1)c1ccc(NC(=O)C2CCCC2)cc1	none
CCCCOCC1CN(Cc2ccccc2OC)S(=O)(=O)c2cc(Cl)ccc2O1 (stereo not drawn)	none (no result: SRC3 inh, Gli-Sufu antag, SRC1 inh, NR5A2 inv ag)
O=C(COC(=O)CCN1C(=O)/C(=C\C=C\c2ccccc2)SC1=S)Nc1cc(F)ccc1F	NR2F2 inh 42 | VP16 Luc counter 53 | NR2F2 inh conf 64
O=C(N/N=C/c1ccc(O)c(O)c1)c1cccc(S(=O)(=O)N2CCCCC2)c1	none
CCOC(=O)N1CCN(C(=O)C(NC(=O)c2ccc(C(C)(C)C)cc2)C(C)C)CC1 (stereo not drawn)	NR2F2 inh 40 (no result: Gli-Sufu antag) | VP16 Luc counter inactive | NR2F2 inh conf inactive
COc1ccccc1N(C)S(=O)(=O)c1ccc(C(=O)Nc2ccc(N3CCOCC3)cc2)cc1	none
C[n+]1cc(-c2ccccc2)n2c1CCCCC2	none (no result: NR2F2 inh, NCOA2 inhibitor)
CCOC(=O)C1(Cc2ccccc2)CCN(Cc2ccccc2OC)CC1	none (no result: SRC3 inh, Gli-Sufu antag, SRC1 inh, NR5A2 inv ag)
COc1cccc(OC)c1C(=O)Nc1cccc(S(=O)(=O)Nc2ccccc2Cl)c1	none
O=C(Nc1cccc(S(=O)(=O)N2CCCCCC2)c1)c1ccc(Cl)nc1	NR2F2 inh 41 | VP16 Luc counter inactive | NR2F2 inh conf inactive
Cc1cc(=O)n(-c2ccc(C(=O)O)cc2)[nH]1	none
Cc1ccc(-n2c(Cc3cccs3)nnc2SCC(=O)Nc2ccccc2-c2ccccc2)cc1	none (no result: SRC3 inh, Gli-Sufu antag, SRC1 inh, NR5A2 inv ag)
